High-throughput results as filed in PubChem.
aSyn yeast rescue: inhibitors of alpha-synuclein toxicity in yeast. S. cerevisiae alpha-synuclein toxicity rescue, BacTiter-Glo growth, 24 h. Potency, µM (series often up to 46.1 µM), hits mostly activators. actives 0.02% (n = 94,000). AID 1347070; active means well fitted activation curve with a large enough effect
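Growth restoration measured by BacTiter-Glo luminescence after 24 hr at 30 deg C; alpha-synuclein yeast, raffinose-pregrown to mid-log, were added at OD600=0.02 in galactose medium onto pinned compounds.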
Large screens that a line does not name were inactive. Many of the other results were omitted from the sample, so hits are more common in it than they were.

O=C(NCc1ccc(F)cc1)c1cc2cccc3c2n1CCS3	none
Cc1ccccc1NS(=O)(=O)c1ccc2[nH]cc(C(=O)NC(C)c3ccccc3)c(=O)c2c1 (configuration not stated)	none
CCOC(=O)C1=C(CN2CCN(c3cccc(OC)c3)CC2)NC(=O)NC1c1ccc(OC)cc1 (configuration not stated)	none
Cc1cc(C)n(CCc2nc3c4ccccc4nc(SCc4ccc(Cl)cc4)n3n2)n1	none
CCOC(=O)c1c(C)[nH]c(C)c1S(=O)(=O)N(C)CC(=O)Nc1cccc(C(F)(F)F)c1	none
O=C(CSc1ncc2c(n1)-c1ccccc1N(Cc1ccc(Cl)cc1)S2(=O)=O)c1ccc(Cl)cc1	none
CCOc1ccc(CNC(=O)C2CCN(c3nnc(-n4c(C)ccc4C)s3)CC2)cc1	none
COC(=O)c1ccc2c(=O)n(CCCCCC(=O)NCCc3ccccc3)c(=O)[nH]c2c1	none
COCCNc1oc(/C=C/c2ccc(F)cc2)nc1C#N	none
COc1ccccc1NC(=O)c1c(NCc2ccc(C)o2)sc2c1CCC(C)C2 (configuration not stated)	none
COc1cc(OC)c(NC(=O)c2oc3ccc4c(c3c2C)C(=O)CC(C)(C)O4)cc1Cl	none
CCN(C(=O)NCc1noc2ccccc12)c1cc(C)ccc1C	none
COc1ccc(-n2ncc(C(=O)Nc3ccc4c(c3)OCO4)c2C2CCN(C(=O)OC(C)(C)C)CC2)cc1	none
COc1ccc(NC(=O)c2c(NCc3ccc(C)o3)sc3c2CCC(C)C3)cc1 (configuration not stated)	aSyn yeast rescue 14µM
CCCn1c2ccccc2c2cnn(CC(=O)N(CCCOC(C)C)Cc3ccco3)c(=O)c21	none
COc1ccc(CCNC(=O)c2c(C)nn(-c3ccc(F)cc3)c2-n2cccc2)c(OC)c1OC	none
Cc1ccc(OCc2cc(=O)n3cc(C)sc3n2)c(NC(=O)c2ccco2)c1	none
CCCC(=O)Nc1ccccc1C(=O)OCc1cc(=O)n2nc(C(C)C)sc2n1	none
O=C(NCc1cccc(Cl)c1)C1CCCN(c2ncnc3onc(-c4ccc(F)cc4)c23)C1 (configuration not stated)	none
COc1ccc(CNC(=O)Cc2ccc(NC(=O)N3CCCCc4ccccc43)cc2)cc1	none
CCOc1ccc(NC(=O)c2c(NCc3ccc(C)o3)sc3c2CCCCC3)cc1	none
Cc1cccc(Nc2nnc(-c3ccc(C)c(S(=O)(=O)N4CCN(C)CC4)c3)c3ccccc23)c1	none
